Results published in ChEMBL document CHEMBL1961873, “Compounds: GSK PKIS; Assays: Nanosyn kinase panel” (2012).

Key:
[1] = molecular target: Mitogen-activated protein kinase 3 (Homo sapiens) (UniProt P27361); settings: at 1 µM;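 also: values are mean percent inhibition of MAPK3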
[2] = molecular target: SRSF protein kinase 3 (Homo sapiens) (UniProt Q9UPE1); settings: at 0.1 µM
[3] = molecular target: SRSF protein kinase 3 (Homo sapiens) (UniProt Q9UPE1); settings: at 1 µM
[4] = molecular target: Mitogen-activated protein kinase 14 (Homo sapiens) (UniProt Q16539); settings: at 0.1 µM
Sequence of Mitogen-activated protein kinase 14 (Homo sapiens) (Q16539 whole entry): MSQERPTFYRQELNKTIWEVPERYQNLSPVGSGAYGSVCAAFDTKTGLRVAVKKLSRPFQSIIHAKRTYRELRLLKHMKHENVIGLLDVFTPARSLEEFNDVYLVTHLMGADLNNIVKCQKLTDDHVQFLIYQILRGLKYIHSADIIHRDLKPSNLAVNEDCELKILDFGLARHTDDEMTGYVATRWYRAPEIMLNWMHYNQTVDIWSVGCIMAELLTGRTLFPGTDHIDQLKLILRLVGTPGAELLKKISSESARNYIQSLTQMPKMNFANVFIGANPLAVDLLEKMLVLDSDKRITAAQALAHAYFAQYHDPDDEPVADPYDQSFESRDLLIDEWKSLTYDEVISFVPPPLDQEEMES

[5] = molecular target: Mitogen-activated protein kinase 14 (Homo sapiens) (UniProt Q16539); settings: at 1 µM
[6] = molecular target: Mitogen-activated protein kinase 11 (Homo sapiens) (UniProt Q15759); settings: at 0.1 µM
Sequence of Mitogen-activated protein kinase 11 (Homo sapiens) (Q15759 whole entry): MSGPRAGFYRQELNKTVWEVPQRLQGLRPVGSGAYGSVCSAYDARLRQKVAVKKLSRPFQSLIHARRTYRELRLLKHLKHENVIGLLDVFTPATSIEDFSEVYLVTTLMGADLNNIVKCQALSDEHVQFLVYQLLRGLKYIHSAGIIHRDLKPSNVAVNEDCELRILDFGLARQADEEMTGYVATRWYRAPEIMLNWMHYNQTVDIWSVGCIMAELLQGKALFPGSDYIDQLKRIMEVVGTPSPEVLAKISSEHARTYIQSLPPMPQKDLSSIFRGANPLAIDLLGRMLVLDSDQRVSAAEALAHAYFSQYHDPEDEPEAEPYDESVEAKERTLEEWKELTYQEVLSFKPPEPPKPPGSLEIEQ

[7] = molecular target: Mitogen-activated protein kinase 11 (Homo sapiens) (UniProt Q15759); settings: at 1 µM
[8] = molecular target: T1, Mitogen-activated protein kinase 13 (Homo sapiens) (UniProt O15264); settings: at 0.1 µM
T1 sequence (whole entry): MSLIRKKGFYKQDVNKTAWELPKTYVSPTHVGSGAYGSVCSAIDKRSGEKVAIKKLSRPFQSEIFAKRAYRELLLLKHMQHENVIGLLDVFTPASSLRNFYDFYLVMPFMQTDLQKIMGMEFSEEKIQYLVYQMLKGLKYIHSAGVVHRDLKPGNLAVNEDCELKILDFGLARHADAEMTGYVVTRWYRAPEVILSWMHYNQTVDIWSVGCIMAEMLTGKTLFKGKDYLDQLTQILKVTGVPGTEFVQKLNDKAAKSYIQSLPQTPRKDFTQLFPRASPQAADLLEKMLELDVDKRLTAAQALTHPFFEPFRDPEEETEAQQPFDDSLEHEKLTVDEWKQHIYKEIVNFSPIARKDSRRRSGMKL

[9] = molecular target: T1, Mitogen-activated protein kinase 13 (Homo sapiens); settings: at 1 µM
[10] = molecular target: T2, Mitogen-activated protein kinase 12 (Homo sapiens) (UniProt P53778); settings: at 0.1 µM
T2 sequence (whole entry): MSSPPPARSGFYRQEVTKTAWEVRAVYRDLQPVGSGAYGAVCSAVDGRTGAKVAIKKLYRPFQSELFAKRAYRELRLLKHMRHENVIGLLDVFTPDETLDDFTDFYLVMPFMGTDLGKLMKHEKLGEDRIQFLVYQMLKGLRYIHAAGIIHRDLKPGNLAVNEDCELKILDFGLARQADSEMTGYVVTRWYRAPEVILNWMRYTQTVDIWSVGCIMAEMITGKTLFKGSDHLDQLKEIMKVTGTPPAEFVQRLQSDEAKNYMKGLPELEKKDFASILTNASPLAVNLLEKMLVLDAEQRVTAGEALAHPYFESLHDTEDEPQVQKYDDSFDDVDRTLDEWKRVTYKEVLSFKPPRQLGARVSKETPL

[11] = molecular target: T2, Mitogen-activated protein kinase 12 (Homo sapiens); settings: at 1 µM
[12] = molecular target: SRSF protein kinase 1 (Homo sapiens) (UniProt Q96SB4); settings: at 0.1 µM
Sequence of SRSF protein kinase 1 (Homo sapiens) (Q96SB4 whole entry, canonical isoform): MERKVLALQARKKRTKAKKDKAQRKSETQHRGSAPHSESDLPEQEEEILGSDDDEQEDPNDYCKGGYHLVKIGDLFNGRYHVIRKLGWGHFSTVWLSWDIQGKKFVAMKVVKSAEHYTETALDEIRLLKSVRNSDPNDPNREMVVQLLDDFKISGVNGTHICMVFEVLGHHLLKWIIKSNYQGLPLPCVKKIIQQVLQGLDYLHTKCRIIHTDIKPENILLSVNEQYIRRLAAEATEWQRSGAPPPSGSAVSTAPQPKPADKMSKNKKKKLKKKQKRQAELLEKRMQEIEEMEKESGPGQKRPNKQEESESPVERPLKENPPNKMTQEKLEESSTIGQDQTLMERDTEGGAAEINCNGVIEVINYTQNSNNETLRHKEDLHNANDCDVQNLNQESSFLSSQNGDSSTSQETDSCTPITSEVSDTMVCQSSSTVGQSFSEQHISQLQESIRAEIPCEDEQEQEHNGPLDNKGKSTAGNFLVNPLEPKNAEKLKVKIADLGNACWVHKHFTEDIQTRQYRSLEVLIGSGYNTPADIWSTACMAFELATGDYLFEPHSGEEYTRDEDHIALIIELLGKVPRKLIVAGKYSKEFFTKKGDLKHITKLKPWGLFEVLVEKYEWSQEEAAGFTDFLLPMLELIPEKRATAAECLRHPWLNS

[13] = molecular target: SRSF protein kinase 1 (Homo sapiens) (UniProt Q96SB4); settings: at 1 µM
[14] = molecular target: Phosphatidylinositol 4,5-bisphosphate 3-kinase catalytic subunit alpha isoform (Homo sapiens) (UniProt P42336); settings: at 0.1 µM
Sequence of Phosphatidylinositol 4,5-bisphosphate 3-kinase catalytic subunit alpha isoform (Homo sapiens) (P42336 whole entry, canonical isoform): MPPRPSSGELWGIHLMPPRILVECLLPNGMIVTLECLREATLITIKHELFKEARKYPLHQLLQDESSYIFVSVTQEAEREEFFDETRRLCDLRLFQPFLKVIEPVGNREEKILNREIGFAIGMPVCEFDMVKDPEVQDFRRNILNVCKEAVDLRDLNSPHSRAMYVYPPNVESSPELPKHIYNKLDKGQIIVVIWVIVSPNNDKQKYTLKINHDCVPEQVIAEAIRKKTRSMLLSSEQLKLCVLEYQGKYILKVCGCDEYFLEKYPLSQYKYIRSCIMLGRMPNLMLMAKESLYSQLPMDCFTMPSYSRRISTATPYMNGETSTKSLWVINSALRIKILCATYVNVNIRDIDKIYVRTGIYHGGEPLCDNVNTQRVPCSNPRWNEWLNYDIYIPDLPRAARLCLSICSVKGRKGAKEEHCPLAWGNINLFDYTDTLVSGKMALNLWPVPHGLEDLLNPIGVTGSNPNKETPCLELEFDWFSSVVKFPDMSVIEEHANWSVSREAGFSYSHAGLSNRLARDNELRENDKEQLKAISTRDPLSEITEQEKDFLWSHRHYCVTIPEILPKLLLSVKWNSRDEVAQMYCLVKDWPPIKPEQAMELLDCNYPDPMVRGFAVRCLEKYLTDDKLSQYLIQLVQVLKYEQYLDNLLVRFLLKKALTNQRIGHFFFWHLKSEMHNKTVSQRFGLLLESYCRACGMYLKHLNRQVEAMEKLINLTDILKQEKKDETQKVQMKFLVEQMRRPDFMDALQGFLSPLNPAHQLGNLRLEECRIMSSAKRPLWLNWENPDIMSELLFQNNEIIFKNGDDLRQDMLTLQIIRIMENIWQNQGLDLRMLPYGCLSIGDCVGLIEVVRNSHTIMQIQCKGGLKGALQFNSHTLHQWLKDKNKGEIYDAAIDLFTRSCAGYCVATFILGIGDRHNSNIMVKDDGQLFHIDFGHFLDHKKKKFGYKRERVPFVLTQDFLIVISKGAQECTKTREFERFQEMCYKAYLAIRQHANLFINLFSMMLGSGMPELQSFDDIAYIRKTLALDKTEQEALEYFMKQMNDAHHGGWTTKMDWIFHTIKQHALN

[15] = molecular target: Phosphatidylinositol 4,5-bisphosphate 3-kinase catalytic subunit alpha isoform (Homo sapiens) (UniProt P42336); settings: at 1 µM
[16] = molecular target: T3, Phosphatidylinositol 4,5-bisphosphate 3-kinase catalytic subunit delta isoform (Homo sapiens) (UniProt O00329); settings: at 0.1 µM
T3 sequence (whole entry): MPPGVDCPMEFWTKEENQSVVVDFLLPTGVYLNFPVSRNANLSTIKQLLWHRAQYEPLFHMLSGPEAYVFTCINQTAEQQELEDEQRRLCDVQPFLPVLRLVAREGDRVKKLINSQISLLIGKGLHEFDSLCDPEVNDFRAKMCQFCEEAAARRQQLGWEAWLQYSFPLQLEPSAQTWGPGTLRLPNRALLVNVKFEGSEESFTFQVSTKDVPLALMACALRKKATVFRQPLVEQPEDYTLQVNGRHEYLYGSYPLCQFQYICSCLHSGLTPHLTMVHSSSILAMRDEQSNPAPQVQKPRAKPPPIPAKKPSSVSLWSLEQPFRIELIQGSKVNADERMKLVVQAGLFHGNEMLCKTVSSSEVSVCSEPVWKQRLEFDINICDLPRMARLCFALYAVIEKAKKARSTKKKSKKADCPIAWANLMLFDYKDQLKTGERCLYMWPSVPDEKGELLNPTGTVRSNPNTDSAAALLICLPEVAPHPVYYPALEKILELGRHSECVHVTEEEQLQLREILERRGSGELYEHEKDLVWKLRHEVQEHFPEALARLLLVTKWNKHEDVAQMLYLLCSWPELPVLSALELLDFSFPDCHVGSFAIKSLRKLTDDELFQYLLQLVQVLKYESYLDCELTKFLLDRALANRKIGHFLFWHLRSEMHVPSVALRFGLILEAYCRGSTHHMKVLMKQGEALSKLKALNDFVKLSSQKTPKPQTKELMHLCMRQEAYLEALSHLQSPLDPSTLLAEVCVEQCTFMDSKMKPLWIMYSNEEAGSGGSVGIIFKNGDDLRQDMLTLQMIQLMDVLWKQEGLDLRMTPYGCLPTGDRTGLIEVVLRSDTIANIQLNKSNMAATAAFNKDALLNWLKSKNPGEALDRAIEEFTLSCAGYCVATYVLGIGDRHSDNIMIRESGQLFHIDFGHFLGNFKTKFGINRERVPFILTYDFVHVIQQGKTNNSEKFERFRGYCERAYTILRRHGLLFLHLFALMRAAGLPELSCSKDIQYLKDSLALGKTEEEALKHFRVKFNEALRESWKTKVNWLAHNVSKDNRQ

[17] = molecular target: T3, Phosphatidylinositol 4,5-bisphosphate 3-kinase catalytic subunit delta isoform (Homo sapiens); settings: at 1 µM
[18] = molecular target: Phosphatidylinositol 4-kinase beta (Homo sapiens) (UniProt Q9UBF8); settings: at 0.1 µM
Sequence of Phosphatidylinositol 4-kinase beta (Homo sapiens) (Q9UBF8 2-816 limits assumed): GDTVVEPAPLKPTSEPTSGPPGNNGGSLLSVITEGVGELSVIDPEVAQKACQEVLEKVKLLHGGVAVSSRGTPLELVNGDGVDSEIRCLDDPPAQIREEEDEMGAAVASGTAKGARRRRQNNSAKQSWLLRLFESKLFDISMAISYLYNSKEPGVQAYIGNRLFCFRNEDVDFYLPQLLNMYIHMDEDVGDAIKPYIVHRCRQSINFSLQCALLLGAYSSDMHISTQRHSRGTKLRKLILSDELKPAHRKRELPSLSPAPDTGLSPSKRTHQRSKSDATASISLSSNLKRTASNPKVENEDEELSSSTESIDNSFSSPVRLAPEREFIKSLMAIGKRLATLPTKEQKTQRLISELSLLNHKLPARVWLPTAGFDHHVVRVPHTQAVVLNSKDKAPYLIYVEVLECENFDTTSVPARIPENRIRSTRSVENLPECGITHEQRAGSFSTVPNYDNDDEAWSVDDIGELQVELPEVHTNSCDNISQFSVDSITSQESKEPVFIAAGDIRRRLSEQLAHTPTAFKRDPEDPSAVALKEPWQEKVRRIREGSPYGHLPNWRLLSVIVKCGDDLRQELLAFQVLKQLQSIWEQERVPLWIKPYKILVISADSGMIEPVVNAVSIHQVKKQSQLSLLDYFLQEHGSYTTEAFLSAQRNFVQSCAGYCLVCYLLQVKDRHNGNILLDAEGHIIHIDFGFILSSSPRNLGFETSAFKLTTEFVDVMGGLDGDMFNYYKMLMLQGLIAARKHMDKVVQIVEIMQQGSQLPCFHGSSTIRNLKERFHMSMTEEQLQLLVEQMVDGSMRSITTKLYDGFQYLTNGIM

[19] = molecular target: Phosphatidylinositol 4-kinase beta (Homo sapiens) (UniProt Q9UBF8); settings: at 1 µM
[20] = molecular target: Sphingosine kinase 1 (Homo sapiens) (UniProt Q9NYA1); settings: at 0.1 µM;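 also: mean percent inhibition of SPHK1 activity, measured within the GSK PKIS screening panel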
Sequence of Sphingosine kinase 1 (Homo sapiens) (Q9NYA1 whole entry): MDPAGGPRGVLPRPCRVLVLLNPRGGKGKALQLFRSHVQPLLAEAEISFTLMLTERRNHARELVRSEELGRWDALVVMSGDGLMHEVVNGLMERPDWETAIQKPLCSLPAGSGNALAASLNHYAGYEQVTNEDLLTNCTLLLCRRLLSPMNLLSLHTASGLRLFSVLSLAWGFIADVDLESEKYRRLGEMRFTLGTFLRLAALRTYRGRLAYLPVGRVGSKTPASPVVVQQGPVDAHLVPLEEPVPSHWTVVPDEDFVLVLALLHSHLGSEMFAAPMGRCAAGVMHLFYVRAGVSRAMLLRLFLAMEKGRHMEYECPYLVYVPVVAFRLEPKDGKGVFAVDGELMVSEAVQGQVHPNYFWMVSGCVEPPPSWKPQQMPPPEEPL

Sequence of SRSF protein kinase 3 (Homo sapiens) (Q9UPE1 whole entry): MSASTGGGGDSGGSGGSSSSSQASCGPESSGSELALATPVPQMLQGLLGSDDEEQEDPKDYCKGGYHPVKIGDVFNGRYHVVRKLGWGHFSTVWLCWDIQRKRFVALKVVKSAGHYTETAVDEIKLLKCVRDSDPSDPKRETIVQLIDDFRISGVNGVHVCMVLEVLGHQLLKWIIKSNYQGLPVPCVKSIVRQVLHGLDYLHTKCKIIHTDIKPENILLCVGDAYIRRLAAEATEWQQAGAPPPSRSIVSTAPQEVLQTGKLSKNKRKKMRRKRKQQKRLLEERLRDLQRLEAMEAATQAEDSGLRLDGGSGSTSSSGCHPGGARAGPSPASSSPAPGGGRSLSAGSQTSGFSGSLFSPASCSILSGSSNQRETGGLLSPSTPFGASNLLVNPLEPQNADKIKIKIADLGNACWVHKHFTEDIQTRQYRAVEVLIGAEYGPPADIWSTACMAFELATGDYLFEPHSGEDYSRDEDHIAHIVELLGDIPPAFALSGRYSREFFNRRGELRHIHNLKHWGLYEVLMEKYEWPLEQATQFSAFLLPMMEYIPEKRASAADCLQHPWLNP
Sequence of Mitogen-activated protein kinase 3 (Homo sapiens) (P27361 whole entry): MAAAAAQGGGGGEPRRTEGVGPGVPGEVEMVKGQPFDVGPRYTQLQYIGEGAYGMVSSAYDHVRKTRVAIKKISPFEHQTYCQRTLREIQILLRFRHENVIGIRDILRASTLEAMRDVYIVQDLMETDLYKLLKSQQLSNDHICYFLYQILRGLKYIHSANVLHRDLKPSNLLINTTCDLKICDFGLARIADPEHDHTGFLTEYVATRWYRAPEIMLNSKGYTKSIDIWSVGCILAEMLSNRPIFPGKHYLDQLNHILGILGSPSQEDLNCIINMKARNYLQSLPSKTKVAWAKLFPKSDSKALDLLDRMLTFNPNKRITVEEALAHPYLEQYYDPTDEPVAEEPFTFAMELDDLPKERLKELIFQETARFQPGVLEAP

Row | SMILES | inhibition [1] | inhibition [2] | inhibition [3] | inhibition [4] | inhibition [5] | inhibition [6] | inhibition [7] | inhibition [8] | inhibition [9] | inhibition [10] | inhibition [11] | inhibition [12] | inhibition [13] | inhibition [14] | inhibition [15] | inhibition [16] | inhibition [17] | inhibition [18] | inhibition [19] | inhibition [20]
1 | O=C(Nc1n[nH]c2cc(-c3ccccc3)ccc12)C1CC1 | 4.97% | -0.47% | -0.2% | 4.83% | 11.2% | 4.66% | 6.34% | 3.31% | 5.86% | 6.09% | 3.52% | -1.71% | -1.41% | 2.18% | 4.34% | 1.72% | 4.03% | -5.9% | 0.66% | -0.8%
2 | COc1cc2ncn(-c3cc(OCCc4ccccc4)c(C(N)=O)s3)c2cc1OC | 0.82% | -1.68% | 0.18% | 4.09% | 13.1% | 3.65% | 2.87% | 4.25% | 1.8% | -0.53% | 1.89% | -2.73% | -4.19% | 2.08% | 3.83% | 2.55% | 5.55% | -0.92% | 3.17% | -0.54%
3 | COc1cccc(/C=N/Nc2ncnc3c2cnn3-c2cccc(OC)c2)c1 | 2.47% | -1.31% | -0.75% | 5.18% | 5.34% | 2.68% | 2.6% | 4% | 4.61% | 3.43% | 4.21% | -3.08% | -2.5% | 4.36% | 1.65% | 0.9% | 1.58% | 3.72% | 2.27% | 2.07%
4 | Nc1nccc(-c2c(-c3ccc(F)cc3)ncn2C2CCC(O)CC2)n1 (stereo unspecified) | 0% | 1.14% | 0.84% | 70.8% | 92.5% | 14.9% | 62.2% | 0.18% | -2.89% | -3.41% | -0.94% | 1.95% | 4.67% | 16.6% | 3.18% | 3.72% | 7.23% | -6.38% | -0.81% | 0.34%
5 | CN(c1ccc(NC(=O)Nc2c(Cl)cccc2Cl)cc1)c1ccnc(Nc2cccc(CS(C)(=O)=O)c2)n1 | 4.66% | 0.97% | 2.4% | 2.39% | 3.34% | 1.5% | 4.6% | 1.53% | 1.46% | -0.44% | -0.86% | -0.25% | 2.16% | 0.53% | -1.22% | 0.12% | -1.62% | 3.66% | 3.73% | -0.6%
6 | CN(C)CCOc1ccc(-c2cc(-c3ccc4c(c3)CCC4=NO)c(-c3ccncc3)o2)cc1 | 1.25% | -6.42% | -1.92% | -0.58% | 0.13% | -0.55% | 1.57% | -1.01% | -2.49% | -0.25% | -0.32% | -1.96% | -0.37% | -0.14% | 1.74% | 2.02% | 6.39% | 3.66% | 2.02% | -0.35%
7 | c1ccc(Oc2ccc(Nc3ncc(-c4ccccc4)o3)cc2)cc1 | 1.29% | 0.57% | 0.33% | 5.45% | 8.09% | -0.05% | 4.25% | 1.2% | 0.96% | -0.32% | 1.07% | -0.83% | 0.96% | 4.13% | 5.69% | 6.64% | 7.88% | 2.11% | 4.73% | 0.41%
8 | C#Cc1cccc(Nc2ncnc3ccc(OCCCCNCCS(C)(=O)=O)cc23)c1 | 5.78% | -1.8% | -2.44% | 3.36% | 13.9% | 4.69% | 7.25% | 6.43% | 4.8% | 1.66% | 3.54% | -1.38% | -0.94% | 5% | 4.83% | 2.6% | 5.7% | -2.49% | -1.03% | 5.65%
9 | CS(=O)(=O)CCNCc1ccc(-c2ccc3ncnc(Nc4ccc(OCc5ccccc5)c(Br)c4)c3c2)o1 | 4.46% | -5.29% | -0.77% | 6.51% | 5.46% | 3.98% | 5.45% | 4.88% | 3.53% | 3.43% | 3.4% | -3.23% | -2.26% | 3.6% | 1.93% | 0.72% | 2.81% | -4.04% | -0.22% | -0.92%
10 | Fc1ccc(-c2ncn(C3CCNCC3)c2-c2ccnc(Oc3ccc4c(c3)OCO4)n2)cc1 | 10.1% | 1.72% | 6.43% |  |  |  |  |  |  |  |  | -1.04% | 0.51% | 4.23% | 4.92% | 0.82% | 3.24% | 2.26% | 4.42% | 1.03%
11 | COc1cc(Nc2ncc3c(C)nc(-c4cccc(Oc5ccccc5)c4)n3n2)cc(OC)c1OC | 5.07% | 0.17% | 1.56% | 0.66% | 4.12% | 0.51% | 4.42% | 0.98% | 2.5% | 0.18% | 0.85% | -2.01% | -3.6% | 0.78% | 1.96% | 0.25% | 2.99% | 2.58% | 2.46% | -1.6%
12 | O=C(Nc1n[nH]c2nc(-c3ccc(O)cc3)c(Br)cc12)C1CC1 | 5.57% | -1.04% | 7.81% | 6.42% | 16% | 11.1% | 38.8% | 8.19% | 32.6% | 1.76% | 16.6% | -0.67% | 0.36% | 6.93% | 6% | 3.58% | 6.8% | -5.7% | 3.27% | -0.06%
13 | O=C1Nc2ccc(I)cc2C1=Cc1cc(Br)c(O)c(Br)c1 | 96.8% | 3.61% | 0.2% | 5.09% | 8.57% | 1.97% | 4.59% |  | 4.77% | 3.23% | 6.31% | -3.87% | -2.51% | 6.08% | 23.5% |  |  | -3.41% | 32.6% | -1.83%
14 | NC(=O)Cc1ccccc1Oc1nccc(-c2c(-c3ccc(F)cc3)ncn2C2CCNCC2)n1 | 2.24% | -0.6% | 0.09% |  |  |  |  |  |  |  |  | -2.64% | -4.17% | 1.29% | 3.49% | 2.67% | 2.58% | -0.45% | 3.25% | -2.17%
